The record followed here is PubChem BioAssay (NCATS).

Inconclusive results are not listed. Where a call stands in place of a potency, no number is given. Calls of active or inactive are those of the source. Calls follow the shape of the dose curve; as a rule, active = well fitted cell-killing curve with a large enough effect; inconclusive = small, poorly fitted or top-dose-only effect, or effect the other way; inactive = flat fitted curve, though single readings scatter.

The test concerns HeLa. Nature of the test: Primary qHTS to identify gynecologic anti-cancer compounds using libraries of approved drugs and bioactive compounds (AID 1345084). Also: nearly all actives have a fitted effect of over 55% in size. Conditions: Gynecologic cancer cell panel viability, ATPlite luminescence, 48 h; series mostly up to 57.5 µM. From the text: National Center for Advancing Translational Sciences [NCATS] Assay Overview: Chemotherapeutic drug responses vary from cancer to cancer and from patient to patient. These variations could be caused by a number of factors including patient genomic background, tumor mutations, tumor heterogeneity, and aspects of drug treatment. Chemotherapeutic drug resistance is also a common issue and can lead to ineffective treatment and patient death. Here we have profiled the cell killing effects of thousands of compounds to characterize the responses in three gynecological cancers, identify cancer-selective compounds, and understand the diversity of responses to these compounds from pan-cancer suppressors to single cell line selective compounds. In this assay, we screened a 7,914 compound drug library that included approved drug and bioactive compounds in six ovarian, three cervical, and […] placental cancer cell lines using the ATPlite assay for cell viability. […] The cervical cancer cell lines included HeLa, Ca Ski, and C-33 A. The placental cancer cell lines included JEG-3. HEK 293T cells were used as the control cell line to determine the selectivity index. ATPlite is a luminescence based assay reliant on the conversion of a luciferase substrate to light in the presence of ATP. As a cytotoxic compound will suppress growth and decrease the number of cells, the concentration of ATP will decrease, and less light signal will be detected in the well.
Assay Protocol Summary: 1,000 cells in 4 uL of media were dispensed into white, solid bottom 1536-well plates using a Multidrop Combi (Thermo Scientific). The Assay plates were incubated for 16 hours at 37 C with 5% CO2 in assay plates, followed by the addition of 23 nL of DMSO or drug dissolved in DMSO. Each compound was assayed in five concentrations (0.092, 0.46, 2.3, 11.5, and 57.5 uM), using the automated Wako 1536 Pin Tool workstation and incubated at 37 C with 5% CO2 48 hours. 4 uL of ATPlite, the ATP monitoring reagent, was then added to the each well of the assay plates using the Multidrop Combi reagent dispenser followed by incubation for 15 minutes at room temperature. The resulting luminescence was measured using the ViewLux plate reader.
For `CCc1cccc(N(C)C(N)=Nc2cccc3ccccc23)c1`, the Potency entry was “inactive”.
The entry for `Nc1nc(N)c2nc(-c3ccccc3)c(N)nc2n1` is “inactive”; for `C[C@]12CCC(=O)C=C1CC[C@@H]1[C@@H]2C(=O)C[C@@]2(C)[C@H]1CC[C@]2(O)C(=O)CO` it is “inactive”.
Next, `CC(=O)Nc1nnc(S(N)(=O)=O)s1`: “inactive”; `C(=C\c1ccccc1)/CN1CCN(C(c2ccccc2)c2ccccc2)CC1`: “inactive”; `NC(N)=N/N=C/c1c(Cl)cccc1Cl`: “inactive”.
The entry for `NC(=O)c1cn(Cc2c(F)cccc2F)nn1` is “inactive”.
As for `COC(=O)[C@@H](N)Cc1ccc(O)c(O)c1`, the Potency entry was “inactive”.
The entry for `COCCc1ccc(OCC(O)CNC(C)C)cc1` (stereo not given) is “inactive”; for `CCc1c(C)[nH]c2c1C(=O)C(CN1CCOCC1)CC2` (stereo not given) it is “inactive”.
Next, `O=C(O)CP(=O)(O)O`: “inactive”; `O=C(O)CN(CCN(CC(=O)O)CC(=O)O)CCN(CC(=O)O)CC(=O)O`: “inactive”; `CCCN1C[C@H](CSC)C[C@@H]2c3cccc4[nH]cc(c34)C[C@H]21`: “inactive”.
The entry for `NC1=NCC2c3ccccc3Cc3ccccc3N12` (stereo not given) is “inactive”; for `c1cc(CN2CCCCC2)cc(OCCCNc2nc3ccccc3s2)c1` it is “inactive”.
As to `OC(CCN1CCCCC1)(c1ccccc1)C1CCCCC1` (stereo not given), the Potency entry was “inactive”.
Next, `CCn1nc(C(=O)O)c(=O)c2cc3c(cc21)OCO3`: “inactive”; `Brc1c(NC2=NCCN2)ccc2nccnc12`: “inactive”; `Cc1ccc(/C(=C\CN2CCCC2)c2ccccn2)cc1`: “inactive”.
The entry for `CN(C)CC[C@@H](c1ccc(Br)cc1)c1ccccn1` is “inactive”; for `CCn1ccnc1CC1COc2ccccc2O1` (stereo not given) it is “inactive”.
With `CN/C(=C\[N+](=O)[O-])NCCSCc1ccc(CN(C)C)o1`, the Potency result is “inactive”.
The entry for `CNCCC(Oc1ccccc1OC)c1ccccc1` (stereo not given) is “inactive”; for `O=C(CCCN1CCC(O)(c2cccc(C(F)(F)F)c2)CC1)c1ccc(F)cc1` it is “inactive”; for `C[N+](C)(C)CCOC(=O)CCC(=O)OCC[N+](C)(C)C` it is “inactive”.
Next, `CCCCNc1ccc(C(=O)OCCN(C)C)cc1`: “inactive”.
The entry for `CCCCNC(=O)NS(=O)(=O)c1ccc(C)cc1` is “inactive”; for `CN(C)CCN(Cc1cccs1)c1ccccn1` it is “inactive”.
Take `CN(C)CCCN1c2ccccc2Sc2ccc(C(F)(F)F)cc21`: the Potency result is “inactive”.
On to `CC(C)(Oc1ccc(CCNC(=O)c2ccc(Cl)cc2)cc1)C(=O)O`, for which the Potency entry was “inactive”.
The entry for `FC(F)(F)c1ccccc1-n1ccnc1` is “inactive”.
Next, `CC(C)COCC(CN(Cc1ccccc1)c1ccccc1)N1CCCC1` (stereo not given): “inactive”; `CN1C(=O)CC[C@H]1c1cccnc1`: “inactive”; `CC(C)NNC(=O)c1ccncc1`: “inactive”.
Next, `Nc1c2c(nc3ccccc13)CCCC2O` (stereo not given): “inactive”.
With `C[N+](C)(C)CCCCCCCCCC[N+](C)(C)C`, the Potency entry is “inactive”.
Next, `CCN(CC)CCCN(c1ccccc1)C1Cc2ccccc2C1`: “inactive”; `Cc1nnc(SCC2=C(C(=O)O)N3C(=O)[C@@H](NC(=O)Cn4cnnn4)[C@H]3SC2)s1`: “inactive”.
In the case of `CNCCCN1c2ccccc2CCc2ccccc21`, the Potency entry is “inactive”.
The entry for `COC(=O)[C@H]1[C@H]2C[C@@H]3c4[nH]c5cc(OC)ccc5c4CCN3C[C@H]2C[C@@H](OC(=O)c2cc(OC)c(OC)c(OC)c2)[C@@H]1OC` is “inactive”.
